# HIV Env fusion – HIV envelope-mediated fusion inhibition | HeLa-JRFL Env/CEM21 cell fusion, luciferase | inhibition, % at 12.3 µM | 360,000 tested, 1.1% active | AID 651610;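 active = mean replicate inhibition score of at least 50 and every replicate individually at or above 50; inconclusive = only one of the two criteria met; inactive = mean below 50 and not all replicates reaching 50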;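 note: 0% = plate neutral controls and 100% = maraviroc near 300 nM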
# esBAF inh – blocks esBAF chromatin remodeling in mouse ES cells; Bmi1-luciferase knock-in reporter, 24 h; 100% = twice the neutral-well signal; reporter increase, % at 12.5 µM; 350,000 tested, 2% active; AID 602393; in the data active = activation above about 40%; inconclusive = no clear call, values can overlap the other calls;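 note: 0% = median of the plate's neutral control wells and 100% = double that signal; a rise in the Bmi1 reporter signal indicates esBAF inhibition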
# Wnt act – Wnt/beta-catenin pathway activation; Wnt/beta-catenin reporter cell assay, activator, plate reader; activation, % at 9.35 µM; 300,000 tested, 1.2% active; AID 743398; in the data active = activation above about 30%, passing the limit was not always enough; inconclusive = no clear call, values can overlap the other calls;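 note: 0% = neutral control wells and 100% = positive control wells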
# miR122 inh – blocks miR-122 activity in Huh7 sensor cells. Huh7 miR-122 Renilla luciferase sensor, 48 h; neutral wells = 0, positive control = 100. activation (reporter increase), % at 12.5 µM. 340,000 tested, 0.3% active. AID 602342;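 active = mean replicate activation score at least 90 and every replicate individually at or above 90; inconclusive = only one of the two criteria met; inactive = neither criterion met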;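 note: higher luciferase means less miR-122 activity so hits act as miR-122 inhibitors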
# MITF act – MITF TRPM1 promoter activation in melanoma cells; activation, % at 12.5 µM; SK-MEL-5 TRPM1-promoter luciferase, 24 h; % of positive control, neutral wells = 0; 300,000 tested, 0.75% active;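 active = mean activation of at least 80% with every replicate also reaching 80%; inconclusive = mean reaches 80% but some replicate falls short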;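 note: 0% = neutral control wells and 100% = parthenolide positive control wells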
# The depositor's hits bear a star; ? = inconclusive; . = not tested or not shown; [ ] = remark or other dose. Sampled rows, rich in hits. Any-hit rate of the full collection: about 3.4%.
SMILES,HIV Env fusion,esBAF inh,Wnt act,miR122 inh,MITF act
CC(C)NC(=O)Nc1ccc2c(c1)C(=O)N([C@H](C)CO)C[C@@H](C)[C@H](CN(C)Cc1ccncc1)O2,.,-3,.,4[16.7 µM],.
NC(=O)C1CCN(c2nc(-c3ccccc3Br)cs2)CC1,-63,.,38*,.,.
COc1ccc(C(=O)Nc2cccc(C)c2)cc1,-249,14,58*,-2,.
O=c1oc(CCO)cc2ccc(-c3ccc4[nH]ccc4c3)cc12,-111,50*,43*,4,117*
COc1ccc2nc(Nc3ccccc3OC)sc2c1,-204,.,48*,.,53
Cc1cccc(NC(=O)CSc2nc3ccccc3nc2N2CC(C)OC(C)C2)c1 (centres undefined),.,19,-3,2,.
COC(=O)C[C@@H]1CC[C@@H]2[C@H](COC[C@@H](O)CN2CCC(F)(F)F)O1,16[16.7 µM],-5,.,3[16.7 µM],.
CC(Oc1ccc(Cl)cc1)c1ccnn1S(=O)(=O)c1ccc(Cl)cc1 (centres undefined),29,2,-2,111*,.
Cc1ccc(NCc2nnc(SCC(=O)Nc3ccccc3)n2CC2CCCO2)c(C)c1 (centres undefined),-51,18,-5,151*,.
COc1ccc(OCC(=O)Nc2cccc(-c3nc4ccccc4o3)c2)cc1,-129,51*,.,-6,.
C/C(=N\Nc1nnc2c3ccccc3n(C)c2n1)c1ccc(C)o1,-17,.,2,.,13
NC(=O)[C@H]1CC2(CC(c3cccc(NC(=O)c4ccccc4)c3)=NO2)CN1C(=O)[C@H]1CCC(=O)N1 (some centres undefined),16,0,53*,-3,-5
COC(=O)C1(C(=O)OC)C[C@H](c2ccc(OC)cc2)N(Cc2ccccc2OC)[C@@H]1c1ccc(OC)cc1,38,.,-7,.,.
C[C@@H]1CCCCO[C@H](CN(C)C(=O)Nc2cccc3ccccc23)[C@@H](C)CN([C@H](C)CO)C(=O)c2cc(NC(=O)c3ccncc3)ccc2O1,2[16.7 µM],-7,.,7[16.7 µM],.
Cc1ccc(C)c(Nc2nc(N)c3ccccc3n2)c1,-97,.,33*,2,47
Cc1noc(C)c1COC(=O)c1ccc(-c2nc3ccccc3s2)s1,.,65*,.,-2,62
COc1cccc(N/C=C/C(=O)c2ccc(OC)c(OC)c2)c1,-96,?,14,.,.
COc1cc(/C=C/c2ccc3cccc(O)c3n2)cc(Cl)c1OC,-177,-4,47*,.,-15
O=C(CC1CC1)Nc1ccc2c(c1)[C@H]1C[C@H](CC(=O)N3CCOCC3)O[C@H](CO)[C@H]1O2,.,-2,.,1[16.7 µM],.
N/C(=N\OC(=O)c1ccccc1Br)c1ccc([N+](=O)[O-])cc1,-56,50*,7,.,.
Cc1nc(-c2ccccc2)nc2[nH]c(-c3ccccc3)cc(=O)c12,-61,.,6,-4,22
Cc1ccc(OCc2cc(C(=O)N3CCN(C4CCCCC4)CC3)no2)cc1C,-38,55*,11,1,36
C[C@H]1CN([C@@H](C)CO)C(=O)c2c(c3ccccc3n2C)-c2ccccc2CO[C@H]1CN(C)C(=O)Nc1cccc(F)c1,88*,.,-1,.,.
COc1ccc(S(=O)(=O)Nc2ccccc2C(=O)Nc2nc(-c3ccc(F)cc3)cs2)cc1OC,66*,.,.,.,-2
Nc1nc(CSCCO)nc(Nc2ccccc2)n1,.,21,.,-5,2
SMILES,HIV Env fusion,esBAF inh,Wnt act,miR122 inh,MITF act
CCC(=O)Nc1ccc2c(c1)ncn2C,-2,-1,-2,-4,2
C[C@@H]1CN([C@@H](C)CO)C(=O)c2cc(NC(=O)c3ccccc3)ccc2O[C@@H](C)CCCCO[C@@H]1CN(C)S(=O)(=O)c1ccc(Cl)cc1,13[16.7 µM],3,.,-3[16.7 µM],.
O=C(NCCCN1CCC(Cc2ccccc2)CC1)C1CC(=O)N(C2CCCCCC2)C1 (centres undefined),55*,-10,.,-5,-1
Cc1cc(C(F)(F)F)n2nc(-c3cccs3)cc2n1,36,64*,7,.,18
CC(Sc1nc2cc([N+](=O)[O-])ccc2n1-c1ccc(F)cc1)C(=O)NCc1ccc2c(c1)OCO2 (centres undefined),94*,.,-3,-1,4
COc1ccc(CNC(=O)N(C)C[C@H]2OCc3ccccc3-c3c(n(C)c4ccccc34)C(=O)N([C@H](C)CO)C[C@@H]2C)cc1,68*[16.7 µM],-3,.,.,.
C/C=C/c1cnc2c(c1)C(=O)N([C@H](C)CO)C[C@H](C)[C@H](CN(C)C(=O)Cc1ccccn1)O2,-22[16.7 µM],-2,.,.,.
O=C(C[C@H]1C=C[C@@H](NC(=O)C2CC2)[C@@H](CO)O1)NCC1CC1,2[16.7 µM],2,.,.,.
O=C(c1cccc(Cl)c1)N1CCC(=O)N([C@H](COCc2ccccc2)Cc2ccccc2)CC1,5,.,-3,.,.
COc1ccc2nc(NC(=O)C3CCCO3)sc2c1 (centres undefined),-32,.,11,.,43
O=C(Nc1ccc(Cl)cc1)N1C[C@H]2[C@@H](c3ccccc31)[C@@H](CO)N2C(=O)c1ccccn1,.,14,.,25[16.7 µM],.
Cc1ccccc1NC(=O)OCc1ccccc1,-6,53*,7,-3,.
CCCNC(=O)N(C)C[C@@H]1Oc2ncc(C#CCc3ccccc3)cc2C(=O)N([C@@H](C)CO)C[C@@H]1C,3[16.7 µM],2,.,3[16.7 µM],.
CN1C(=O)c2cc(NC(=O)C3CC3)ccc2OC[C@@H]2O[C@H](CC(=O)NC3CCC3)CC[C@H]21,.,2,.,-32[16.7 µM],.
O=C(COc1ccccc1Br)c1ccc(O)cc1O,.,10,3,1,7
Nn1c(SCc2ccccc2F)nnc1-c1ccccn1,-15,.,41*,-5,.
CC1=C(C(=O)N2CCCCCC2)CC(CC(=O)NC2CCCCC2)C(=O)N1CCC1=CCCCC1 (centres undefined),-3,.,-2,.,.
Cc1ccccc1Cc1c(C)nc2c(C(=O)N3CCN(Cc4ccc5c(c4)OCO5)CC3)cnn2c1C,60*,-4,.,3,1
CCOC(=O)c1c(C)[nH]c(C(=O)OCc2ccc(F)cc2)c1C,-108,49*,-1,2,58
C[C@H]1Cn2cnc(C(=O)N3CCN(C(=O)OC(C)(C)C)CC3)c2C(=O)N1,-37,.,-3,.,.
CSc1ccccc1NC(=O)c1cc2ncc(Br)cn2n1,-131,55*,35*,6,73
CC(C)NC(=O)Nc1ccc2c(c1)C(=O)N([C@H](C)CO)C[C@H](C)[C@@H](CN(C)C(=O)NC(C)C)OCCCC[C@H](C)O2,-5[16.7 µM],.,.,28[16.7 µM],.
[O-][n+]1ccc(C2CC2)cc1,-36,4,39*,7,.
COc1ccccc1NC(=O)Nc1nc2ccc(S(N)(=O)=O)cc2s1,-70,48*,21,6,87*
CC1Cc2ccccc2N1C(=O)c1ccc(Br)o1 (centres undefined),-102,92*,20,-4,.
O=c1cc(-c2ccccc2)oc2cc(O)cc(O)c12,.,7,6,-6,100*
CC(C)NC(=O)Nc1ccc2c(c1)C(=O)N([C@H](C)CO)C[C@@H](C)[C@@H](CN(C)Cc1ccc(-c3ccccc3)cc1)O2,33[16.7 µM],-5,.,-5[16.7 µM],.
O=C(C[C@@H]1CC[C@H]2[C@@H](COC[C@@H](O)CN2Cc2ccc(Cl)cc2)O1)NCCc1ccccc1,20[16.7 µM],3,.,-7[16.7 µM],.
